Screening results (PubChem BioAssay)
Compounds with a hit are over-represented: about 0.65% of the library has one in this group of screens.
ugtP null kill – compounds lethal to S. aureus RN4220 ugtP deletion mutant. OD600 growth, 16 h. growth inhibition, % (concentration not given with the values). hit rate 0.54% among 330,000. AID 1259309; in the data active = growth inhibition above about 68%;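 also: plate controls were untreated wells for no effect and antibiotic for full effect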
BJeLR lethal – kills HRASV12-expressing BJeLR cells. BJeLR (HRASV12) viability, CellTiter-Glo ATP luminescence, 48 h. inhibition, % (test concentration not listed). hit rate 0.17% among 300,000. AID 1554; in the data active = inhibition above about 50%
Sa RN4220 lethal – S. aureus RN4220 growth inhibition; OD600, 16 h; inhibition, % (test concentration not listed); hit rate 0.33% among 330,000; AID 1259311; in the data active = inhibition above about 85%;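 also: plate controls were untreated cells for no effect and reference antibiotic for full effect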
Active calls of the source: *; nt = no result given.

SMILES	ugtP null kill	BJeLR lethal	Sa RN4220 lethal
Cc1ccc(/C=C2\SC(=S)N(Cc3ccccc3)C2=O)o1	0	nt	1
Oc1ccc(-c2nnc(-c3ccccc3)c(-c3ccccc3)n2)cc1	-1	4	5
CC(=O)c1ccc(N2CCN(C(=O)c3cccc(Oc4ccccc4)c3)CC2)cc1	87*	5	-7
C=CCOC(=O)C1=C(C)NC(SC)=C(C#N)C1c1cccs1 (stereo not given)	9	-4	3
OC(c1cc(-c2ccc(Cl)cc2)nc2ccccc12)C1CCCCN1 (stereo not given)	nt	126*	nt
Cc1c(N)c(C)c([N+](=O)[O-])c(C)c1[N+](=O)[O-]	17	7	13
CCOc1ccc2nc(NC(=O)c3ccco3)sc2c1	-6	22	2
CCOC(=O)c1cn(C2CC2)c2c(F)c(NCCCN(C)C)c(F)cc2c1=O	7	-3	4
O=C(NC(=S)Nc1ccccc1Br)C1CC1	10	10	5
Cc1oc(-c2ccccc2F)nc1CS(=O)CC(=O)NCc1ccccn1 (stereo not given)	1	4	-1
CCN1CCN(Cc2ccc(NC(=O)c3ccc(C)c(NC(=O)C(=O)c4c[nH]c5ccccc45)c3)cc2C(F)(F)F)CC1	100*	26	101*
CCn1cc(C(=O)O)c(=O)c2cc(F)c(N3CCN(C(=S)Nc4ccccc4OC)CC3)cc21	99*	9	99*
COc1ccccc1C(=O)NCC(=O)NNc1ncnc(N)c1[N+](=O)[O-]	nt	3	nt
Nc1ncnc2c1ncn2[C@@H]1O[C@H](CO)[C@@H](O)[C@H]1O	nt	6	nt
Cc1ccc(NC(=S)NC(CO)C(O)c2ccc([N+](=O)[O-])cc2)cc1 (stereo not given)	2	3	2
COCCNC(=O)C1CC2Cn3c(nc4cc(C)c(C)cc43)C2N1C (stereo not given)	1	9	5
CCOC(=O)N1CCN(S(=O)(=O)c2ccc(C(=O)Nc3nnc(C)o3)cc2)CC1	3	11	5
Cc1ccsc1C(=O)NCC(C)(C)N1CCOCC1	0	nt	3
CC(=O)Nc1cccc(Cn2cccn2)c1	-5	-7	-3
Oc1ccc(/C=N/Nc2ccc(Cl)nn2)c(O)c1O	nt	0	nt
COc1c(N2CCNC(C)C2)c(F)cc2c(=O)c(C(=O)O)cn(C3CC3)c12 (stereo not given)	100*	5	100*
Cc1ccc(NCc2nnc3n2CCCCC3)c(C)c1	-11	-3	-7
Cc1ccc(C(=O)CC(=O)c2ccccc2)cc1	10	-3	2
O=C(O)C1CC=CCC1C(=O)N1CCN(c2nc(-c3ccccc3Cl)c3cc(Br)ccc3n2)CC1 (stereo not given)	-23	nt	-2
Cc1cccnc1NC(=O)C12CCC(C)(C(=O)O1)C2(C)C (stereo not given)	9	2	3
SMILES	ugtP null kill	BJeLR lethal	Sa RN4220 lethal
Clc1ccc(-c2cc3ccccc3nc2N2CCOCC2)cc1	93*	12	2
CCCc1nnc(NC(=O)CSc2nc3ccccc3[nH]2)s1	7	-2	5
O=C(Nc1nnc(-c2ccccc2)o1)c1ccc(Cl)cc1	99*	6	96*
COc1ccccc1-c1ccc(SCc2cccc(F)c2)nn1	nt	-5	nt
Cc1ccc(S(=O)(=O)N2[C@@H](c3ccc(C(C)(C)C)cc3)C(C(=O)O)=CC[C@H]2c2cccc(Cl)c2)cc1	-8	nt	11
CCCCCCCSc1nsc(N)n1	89*	1	8
Cc1ccccc1OCC(=O)Nn1c(COc2ccccc2)nc2ccccc2c1=O	99*	1	110*
O=C1C2C3C=CC(O3)C2C(=O)N1Nc1ccccc1 (stereo not given)	9	nt	4
CCCN=C1N(C)C[C@@H]2[C@@H]3C(=O)N(C)C(=O)[C@@H]3[C@](Cc3ccccc3)(C(=O)OC)N12	8	nt	1
COc1cccc(CN2CCNC(=O)C2CC(=O)NCCOc2cccnc2)c1OC (stereo not given)	7	-6	5
O=[N+]([O-])c1ccc(NCCNS(=O)(=O)c2ccccc2)c(C(F)(F)F)c1	-12	-5	-2
Cc1[nH]n(C(N)=S)c(=O)c1N=Nc1cccc(C(F)(F)F)c1	1	3	0
CCn1c(SCC(=O)c2ccc3c(c2)OCCO3)nnc1-c1ccco1	0	-7	9
COc1ccccc1-c1sc2ccccc2c1-c1ccc(O)cc1	93*	nt	-22
CN(C)C(=O)CCc1ccc2c3c([nH]c2c1)[C@]1(C)[C@@H](C(=O)N2CCCCC2)C[C@H](CC(=O)NCc2cccc(C(F)(F)F)c2)C(=O)N1CC3	4	nt	-1
Cc1ccc(CNS(=O)(=O)c2ccc(-c3cnc(C4CC4)o3)cc2)cc1	-5	-1	9
Cc1cc(CN2CCOCC2)c(O)c(C2(C)CCCCC2)c1	99*	3	7
